Only some compounds are listed: those with a hit (about 27% of all), similar ones and a draw of the others.
CYP2C19 activ: cytochrome P450 2C19 (human) activation | P33261 | recombinant CYP2C19, luciferin-H EGE luminescence; stronger effect = higher value; 0 = fully inhibited enzyme, 1 = untreated enzyme | 96,000 tested, under 10 active | activation factor at 5 µM;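 active = activation factor of at least 2 at 5 µM in the primary screen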;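 also: 0 = wells with 2.5 mM tranylcypromine and 1 = vehicle-only wells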
Target sequence (P33261 whole entry, looked up): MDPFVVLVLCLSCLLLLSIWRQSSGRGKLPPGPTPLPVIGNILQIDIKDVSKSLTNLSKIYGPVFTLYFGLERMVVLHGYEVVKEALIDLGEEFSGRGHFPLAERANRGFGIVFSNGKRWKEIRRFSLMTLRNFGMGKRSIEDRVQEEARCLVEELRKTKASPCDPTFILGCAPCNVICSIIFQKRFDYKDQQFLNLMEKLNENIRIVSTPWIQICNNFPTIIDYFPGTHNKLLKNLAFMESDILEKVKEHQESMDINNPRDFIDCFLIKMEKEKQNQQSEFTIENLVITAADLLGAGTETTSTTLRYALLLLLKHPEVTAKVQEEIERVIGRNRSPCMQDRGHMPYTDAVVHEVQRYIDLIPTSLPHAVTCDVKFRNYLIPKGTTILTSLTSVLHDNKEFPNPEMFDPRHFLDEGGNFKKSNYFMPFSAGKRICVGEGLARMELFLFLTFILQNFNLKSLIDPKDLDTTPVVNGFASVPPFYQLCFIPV
sEH inhibitor: inhibitors of human soluble epoxide hydrolase | recombinant human sEH enzymatic activity assay | P34913 | inhibition, % at 2 µM | actives 0.34% (n = 91,000); in the data active = inhibition above about 80%
CYP2C19 inhib: blocks human cytochrome P450 2C19 | CYP2C19 Supersomes, luciferin-H EGE luminescence, 30 min | inhibition, % at 5 µM | actives 21% (n = 96,000) | AID 778;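 active = CYP2C19 inhibition above a set limit at 5 µM in the primary screen, cut at about 50% in these data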;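 also: plate controls were negative control wells for no effect and 2.5 mM tranylcypromine positive control for full effect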
sEH act: soluble epoxide hydrolase (human) activation. P34913. activation, % at 2 µM. purified human sEH enzymatic activity, activator screen. actives 0.04% (n = 91,000); in the data active = activation above about 37%
CYP2C9 act: CYP2C9 (human) activation | AID 1024 | recombinant CYP2C9, luciferin-H conversion, luminescence; stronger effect = higher value; factor 1 = untreated enzyme, 0 = blocked | activation factor at 5 µM | actives 1.4% (n = 96,000);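 active = activation factor of 2 or more for CYP2C9 at a 5 µM dose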;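 also: 0 = sulfaphenazole-blocked wells and 1 = vehicle-only wells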
CYP2C9 inh: inhibitors of human CYP2C9; inhibition, % at 5 µM; P11712; AID 777; CYP2C9 Supersomes, luciferin-H conversion, luminescence; actives 20% (n = 96,000);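 active = blocking of liver enzyme CYP2C9 beyond about 50% at 5 µM, limit read from the data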
* = called active by the depositor; / = no result given.

SMILES	CYP2C19 activ	sEH inhibitor	CYP2C19 inhib	sEH act	CYP2C9 act	CYP2C9 inh
Brc1cccc(-c2nnc(SCc3nc4ccccc4[nH]3)o2)c1	0.7	5.5	31.7	-6.0	1.3	-27.1
Cc1ccc(Oc2nccc(-c3ccc(Cl)cc3)n2)cc1	0.5	-6.7	53.0*	4.6	0.8	23.5
COc1ccc2sc(NC(=O)CC(C)C)nc2c1	0.4	11.6	57.7*	-11.8	0.3	65.9*
CCC(C)C(NC(=O)C1CCC(C)CC1)C(=O)NCc1ccccn1 (stereo not drawn)	1	5.6	-3.8	-7.8	1	-1.0
CCOC(=O)CC(=O)CSc1nc2ccccc2c(=O)n1-c1ccc(C(=O)NCCOC)cc1	0.3	-1.5	74.0*	4.4	0.2	77.6*
COc1ccc(C2N(c3cc(Cl)ccc3OC)C(=O)C3CCCN32)cc1 (stereo not drawn)	0.2	16.8	76.8*	-18.9	1.8	-84.8
NC(=O)CNC1CC(=O)N(CCc2ccccc2)C1=O (stereo not drawn)	0.9	-6.1	13.5	9.1	0.9	6.7
CC1(C)CCN(Cc2ccccc2)C1CC#N (stereo not drawn)	0.4	/	59.7*	/	1.1	-5.3
Cc1sc(NC(=O)c2ccco2)c(C(c2ccncc2)N2CCOCC2)c1C (stereo not drawn)	0.3	9.0	67.2*	-9.4	0.2	81.1*
O=C(Nc1sc2c(c1C(=O)NCc1ccco1)CCCC2)c1ccc2c(c1)OCO2	0.4	-0.8	63.3*	4.6	0.2	84.5*
CN1c2ccsc2C(O)=C(C(=S)Nc2ccccc2)S1(=O)=O	0.9	-1.6	12.5	3.0	0.2	78.4*
Cc1ccc(CNC(=O)CSc2nc3ccccc3c3nc(C)nn23)cc1	0.8	1.9	23.1	-3.2	2*	-97.6
COC(=O)c1cc2ccsc2n1Cc1nc(-c2ccc(OC)cc2)oc1C	0.7	4.4	31.6	-4.5	0.4	59.4*
CN1CCN(/C=N/c2c(C#N)cnn2Cc2ccccc2)CC1	1.1	1.3	-6.0	0.3	1.1	-6.9
COc1ccc(C2C=C(c3ccccc3)Nc3nc(CCCO)nn32)cc1 (stereo not drawn)	0.7	-2.0	28.5	1.5	0.3	66.7*
Clc1ccc2[nH]cc(-c3nnnn3-c3ccccc3)c2c1	0.6	-6.1	36.8	6.1	0.7	34.5
CCOC(=O)Cc1[nH]nc2c1C(c1cccc(OC)c1OC)C(C#N)=C(N)O2 (stereo not drawn)	0.5	/	47.0	/	0.6	41.2
CCCC1(c2ccccc2)NC(=O)N(CC(=O)c2[nH]c(C)c(C(=O)OCC)c2C)C1=O (stereo not drawn)	0.1	14.6	94.5*	-14.5	0	97.5*
Clc1ccc(N=c2ssnc2Cl)cc1	/	-0.3	/	3.1	/	/
COc1ccc(NC2=NCC(=O)N2c2ccccc2F)cc1	0.9	-4.0	6.0	5.9	1.2	-16.7
CCOCCOc1nc2c(c(=O)n(C)c(=O)n2C)n1Cc1ccc(C)cc1	/	0.9	/	-1.2	/	/
COC(=O)c1c(C)noc1-c1cc(C)on1	0.9	-3.4	13.6	7.1	1.2	-23.6
O=C1CSC(c2ccccn2)N1c1ccc(Cl)c(Cl)c1 (stereo not drawn)	0.4	-0.6	63.2*	4.1	0.9	9.2
COc1ccc(C(C(=O)Nc2ccc(C(C)C)cc2)N(C)C(=O)CNC(C)=O)cc1 (stereo not drawn)	0.8	7.7	23.9	-11.6	0.7	32.7
CC(C)=CC(=O)NCc1c(Cl)cccc1-n1cccc1	0.9	9.2	10.1	-8.8	0.8	20.6
SMILES	CYP2C19 activ	sEH inhibitor	CYP2C19 inhib	sEH act	CYP2C9 act	CYP2C9 inh
O=C(CN(C(=O)Cn1nnc(-c2cccs2)n1)c1ccc2c(c1)OCCO2)NCC1CCCO1 (stereo not drawn)	0.7	5.3	33.3	-1.9	0.1	87.6*
Cc1ccc2c(c1)nnn2C1CCN(S(=O)(=O)c2ccc(C(=O)N(C)C3CCCCC3)cc2)CC1	1	/	-0.7	/	1	-4.9
O=C(CC12CC3CC(CC(C3)C1)C2)NCc1ccncc1	0	21.3	99.3*	-20.5	0.1	87.5*
Cc1csc(NC(=O)CCn2c(=O)sc3ccccc32)n1	0.2	7.2	79.2*	-7.6	3.6*	-255.6
COc1ccc(-c2cn3c4c(sc3n2)CCCC4)cc1	0.1	-6.8	85.7*	7.2	0.2	78.3*
COc1ccc2c(c1)OCC1=C2CCC2(C)C(=O)CC=C12 (stereo not drawn)	0.6	-2.4	42.3	4.9	0.4	64.4*
COc1cccc(NC(=O)C(OC(=O)/C=C/c2ccc3c(c2)OCO3)c2ccccc2)c1 (stereo not drawn)	0.7	-5.1	28.7	8.0	0.3	69.1*
Cc1[nH]nc2c1C(=O)CC(C)(C)C2	1	/	-2.2	/	1	0.9
Nc1ccc2nc(CN3CCOCC3)[nH]c2c1	1	-17.8	2.1	15.8	0.9	9.4
Cc1cccc(CC(Cc2nc3ccccc3[nH]2)c2nc3ccccc3[nH]2)c1 (stereo not drawn)	0.1	2.9	92.6*	-0.6	0.1	87.5*
COC(=O)c1ccc(NC(=O)CSCC(=O)OCC(=O)c2ccc(Br)cc2)cc1	0.8	-14.0	19.8	13.0	0.7	27.6
Clc1ccc(CSc2nnc(CN3CCOCC3)n2-c2ccccc2)cc1Cl	0.2	-1.1	84.4*	3.0	0.4	61.8*
Cc1ccsc1C(=O)OCC(=O)NCc1ccc2c(c1)OCO2	0.4	/	60.5*	/	0.3	72.1*
O=C(O)c1ccc(N2C(=O)C3ON(c4ccccc4)C(c4ccccc4F)C3C2=O)cc1 (stereo not drawn)	0.5	-47.7	51.6*	43.8*	1	-0.2
CC1CCCCN1CCNC(=O)c1cnn2ccccc12 (stereo not drawn)	1.1	/	-8.6	/	0.7	28.1
CC(=O)Nc1ccc(NC(=O)CSCCc2ccccn2)cc1	0.7	4.1	33.0	-0.7	0.9	6.6
O=C(NN1c2ccccc2CCc2ccccc21)c1ccccc1Br	0.7	5.2	26.4	-4.0	0.8	20.0
O=C1CC(N2CCCc3ccccc32)C(=O)N1c1ccccc1Cl (stereo not drawn)	/	2.6	/	-4.3	/	/
O=C(CSc1nccn1Cc1ccccc1)Nc1nccs1	0.7	10.9	34.9	-6.2	0.6	41.0
Clc1ccccc1/C=N/c1cc(-c2ccccc2)nn1-c1ccccc1	1.1	-17.2	-8.2	15.8	1	-3.6
COCCn1c(N)c(S(=O)(=O)c2cccs2)c2nc3ccccc3nc21	0.6	-8.9	36.7	7.8	0.7	26.8
COCC(N)(c1ccccc1)c1nc2ccccc2n1C (stereo not drawn)	0.5	8.8	52.0*	-9.2	1	1.8
OC(COc1ccc(C2C=CCC2)cc1)CN1CCCCC1 (stereo not drawn)	1.2	-0.3	-23.9	-0.2	1.1	-11.7
COC(=O)CSc1nc2ccccc2nc1SCC(=O)OC	0.5	3.0	54.3*	-1.4	0.8	24.7

Screens from PubChem.
